# Laboratory results reported in publication PMC7862700, “An all-to-all approach to the identification of sequence-specific readers for epigenetic DNA modifications on cytosine”.
# What was measured:
# Test in all cases: DAPPL (digital affinity profiling via proximity ligation, sequencing); 10 mM Tris-HCl pH 7.5, 50 mM NaCl, 1 mM DTT, 4% glycerol, room temperature, 30 min; GST-TFs on glutathione beads, 16-mer random dsDNA library, 0.1% formaldehyde crosslink after washing; high values mean tight binding
# Details in all cases: protein: recombinant; tags: N-terminal GST; dsDNA, one strand shown
# [1] = molecular target: T1, ELK1 (Homo sapiens, UniProt P19419 1-428)
# T1 sequence: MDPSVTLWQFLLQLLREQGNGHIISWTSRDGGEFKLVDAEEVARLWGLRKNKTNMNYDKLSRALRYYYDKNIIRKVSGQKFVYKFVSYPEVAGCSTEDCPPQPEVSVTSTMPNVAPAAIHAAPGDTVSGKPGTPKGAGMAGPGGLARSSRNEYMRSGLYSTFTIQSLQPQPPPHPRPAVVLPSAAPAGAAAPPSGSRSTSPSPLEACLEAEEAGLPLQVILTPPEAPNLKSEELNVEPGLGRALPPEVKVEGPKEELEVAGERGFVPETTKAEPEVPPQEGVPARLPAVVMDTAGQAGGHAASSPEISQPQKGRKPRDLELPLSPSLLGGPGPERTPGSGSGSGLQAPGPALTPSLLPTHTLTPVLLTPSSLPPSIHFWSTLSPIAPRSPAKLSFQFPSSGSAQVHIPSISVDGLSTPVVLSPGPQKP
# Method in brief: (§1)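 Pools were built from human transcription factors expressed in yeast as GST fusions, captured on glutathione beads and DNA-barcoded, along with a tag-only sample. Incubation with 200 nmole of a 16-mer random double-stranded DNA library lasted 30 min at room temperature in Tris/NaCl/DTT/glycerol buffer, and was followed by washing, 0.1% formaldehyde crosslinking, proximity ligation, PCR amplification and Illumina NextSeq500 sequencing. Binding signal is the quotient of each hexamer's read frequency for a factor and its frequency for the tag-only sample.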
# [2] = molecular target: T2, GABPA (Homo sapiens, UniProt Q06546 1-454)
# T2 sequence: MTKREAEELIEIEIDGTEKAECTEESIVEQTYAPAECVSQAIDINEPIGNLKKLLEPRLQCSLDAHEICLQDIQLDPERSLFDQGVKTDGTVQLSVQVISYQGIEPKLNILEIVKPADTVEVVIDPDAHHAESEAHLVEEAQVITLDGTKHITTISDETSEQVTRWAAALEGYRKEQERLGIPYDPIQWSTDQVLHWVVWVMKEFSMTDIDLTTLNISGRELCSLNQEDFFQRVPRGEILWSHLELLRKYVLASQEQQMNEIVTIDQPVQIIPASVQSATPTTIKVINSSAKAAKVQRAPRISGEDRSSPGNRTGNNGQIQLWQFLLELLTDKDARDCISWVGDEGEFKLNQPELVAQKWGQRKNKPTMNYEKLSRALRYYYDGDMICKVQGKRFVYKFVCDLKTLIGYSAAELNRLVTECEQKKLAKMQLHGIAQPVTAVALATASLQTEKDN
# Method in brief: as §1
# [3] = molecular target: T3, ERG (Homo sapiens, UniProt P11308 1-479)
# T3 sequence: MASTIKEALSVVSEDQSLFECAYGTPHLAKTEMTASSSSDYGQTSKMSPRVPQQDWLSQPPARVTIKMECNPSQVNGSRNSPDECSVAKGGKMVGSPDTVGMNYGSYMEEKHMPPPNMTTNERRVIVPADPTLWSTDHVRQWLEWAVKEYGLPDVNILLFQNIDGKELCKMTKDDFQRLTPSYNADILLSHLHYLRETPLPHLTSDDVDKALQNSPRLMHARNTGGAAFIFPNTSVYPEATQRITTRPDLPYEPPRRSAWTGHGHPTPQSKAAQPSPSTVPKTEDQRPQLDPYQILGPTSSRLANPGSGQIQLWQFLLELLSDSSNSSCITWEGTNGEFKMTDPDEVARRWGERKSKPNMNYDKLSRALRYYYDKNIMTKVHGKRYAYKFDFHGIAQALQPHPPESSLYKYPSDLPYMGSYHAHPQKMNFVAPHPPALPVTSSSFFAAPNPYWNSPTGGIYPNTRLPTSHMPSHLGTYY
# Method in brief: as §1
# [4] = molecular target: ELF1 (Homo sapiens, UniProt P32519 1-619)
# Method in brief: as §1
# [5] = molecular target: T4, EHF (Homo sapiens, UniProt Q9NZC4 1-300)
# T4 sequence: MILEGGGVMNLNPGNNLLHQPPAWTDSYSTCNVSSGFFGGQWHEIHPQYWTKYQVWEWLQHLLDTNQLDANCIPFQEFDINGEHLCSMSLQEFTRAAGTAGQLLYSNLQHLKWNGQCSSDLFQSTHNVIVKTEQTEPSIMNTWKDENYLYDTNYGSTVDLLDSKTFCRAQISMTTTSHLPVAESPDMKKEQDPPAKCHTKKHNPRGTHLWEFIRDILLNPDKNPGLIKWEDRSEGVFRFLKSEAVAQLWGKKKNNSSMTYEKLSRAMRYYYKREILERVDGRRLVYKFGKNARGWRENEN
# Method in brief: as §1
# [6] = molecular target: SPIB (Homo sapiens, UniProt Q01892 1-262)
# Method in brief: as §1
# [7] = molecular target: T5, FEV (Homo sapiens, UniProt Q99581 1-238)
# T5 sequence: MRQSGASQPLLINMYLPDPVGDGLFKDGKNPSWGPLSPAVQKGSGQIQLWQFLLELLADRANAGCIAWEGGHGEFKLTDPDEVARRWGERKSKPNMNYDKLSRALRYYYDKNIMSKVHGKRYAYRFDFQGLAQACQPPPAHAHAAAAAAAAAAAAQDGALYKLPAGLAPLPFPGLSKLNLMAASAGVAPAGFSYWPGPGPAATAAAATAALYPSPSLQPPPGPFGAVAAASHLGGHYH
# Method in brief: as §1
# [8] = molecular target: ETV5 (Homo sapiens, UniProt P41161 1-510)
# Method in brief: as §1
# [9] = molecular target: ELF4 (Homo sapiens, UniProt Q99607 1-663)
# Method in brief: as §1
# [10] = molecular target: T6, ELK4 (Homo sapiens, UniProt P28324-2 1-405)
# T6 sequence: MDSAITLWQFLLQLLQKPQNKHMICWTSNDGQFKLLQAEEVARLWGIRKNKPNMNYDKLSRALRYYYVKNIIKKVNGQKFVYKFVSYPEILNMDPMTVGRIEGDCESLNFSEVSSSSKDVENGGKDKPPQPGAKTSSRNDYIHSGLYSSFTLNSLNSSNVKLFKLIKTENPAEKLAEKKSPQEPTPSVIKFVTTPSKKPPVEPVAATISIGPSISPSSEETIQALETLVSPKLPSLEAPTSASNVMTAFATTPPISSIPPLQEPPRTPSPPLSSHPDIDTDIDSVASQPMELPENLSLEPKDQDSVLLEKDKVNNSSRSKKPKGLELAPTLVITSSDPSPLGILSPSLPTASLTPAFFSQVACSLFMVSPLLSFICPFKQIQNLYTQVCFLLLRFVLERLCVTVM
# Method in brief: as §1
# [11] = molecular target: T7, ETV2 (Homo sapiens, UniProt O00321 1-342)
# T7 sequence: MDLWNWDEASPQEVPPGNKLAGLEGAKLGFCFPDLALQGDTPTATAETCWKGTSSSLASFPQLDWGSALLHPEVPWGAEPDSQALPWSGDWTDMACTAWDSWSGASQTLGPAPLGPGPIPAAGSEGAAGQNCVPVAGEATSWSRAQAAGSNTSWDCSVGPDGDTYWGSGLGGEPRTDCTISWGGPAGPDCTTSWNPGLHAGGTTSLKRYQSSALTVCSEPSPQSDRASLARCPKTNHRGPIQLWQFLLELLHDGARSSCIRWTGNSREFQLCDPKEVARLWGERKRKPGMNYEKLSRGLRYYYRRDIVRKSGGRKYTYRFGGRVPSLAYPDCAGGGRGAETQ
# Method in brief: as §1
# [12] = molecular target: ETV1 (Homo sapiens, UniProt P50549 1-477)
# Method in brief: as §1
# [13] = molecular target: T8, ERF (Homo sapiens, UniProt P50548 1-548)
# T8 sequence: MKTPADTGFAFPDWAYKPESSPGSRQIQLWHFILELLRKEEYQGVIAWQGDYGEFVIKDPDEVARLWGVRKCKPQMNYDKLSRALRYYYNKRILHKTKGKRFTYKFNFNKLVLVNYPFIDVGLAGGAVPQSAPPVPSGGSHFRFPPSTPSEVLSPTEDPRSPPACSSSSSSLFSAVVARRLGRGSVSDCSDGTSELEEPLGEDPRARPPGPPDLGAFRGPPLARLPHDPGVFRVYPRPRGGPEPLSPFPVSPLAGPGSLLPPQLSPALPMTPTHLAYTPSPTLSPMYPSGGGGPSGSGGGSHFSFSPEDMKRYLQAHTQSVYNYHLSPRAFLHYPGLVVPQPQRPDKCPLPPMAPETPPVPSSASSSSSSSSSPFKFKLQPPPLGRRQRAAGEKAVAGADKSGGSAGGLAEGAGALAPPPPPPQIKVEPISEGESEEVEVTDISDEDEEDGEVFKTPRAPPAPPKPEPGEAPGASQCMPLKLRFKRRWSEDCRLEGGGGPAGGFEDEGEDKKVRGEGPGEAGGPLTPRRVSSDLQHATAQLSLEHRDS
# Method in brief: as §1
# [14] = molecular target: T9, ETV3L (Homo sapiens, UniProt Q6ZN32 1-361)
# T9 sequence: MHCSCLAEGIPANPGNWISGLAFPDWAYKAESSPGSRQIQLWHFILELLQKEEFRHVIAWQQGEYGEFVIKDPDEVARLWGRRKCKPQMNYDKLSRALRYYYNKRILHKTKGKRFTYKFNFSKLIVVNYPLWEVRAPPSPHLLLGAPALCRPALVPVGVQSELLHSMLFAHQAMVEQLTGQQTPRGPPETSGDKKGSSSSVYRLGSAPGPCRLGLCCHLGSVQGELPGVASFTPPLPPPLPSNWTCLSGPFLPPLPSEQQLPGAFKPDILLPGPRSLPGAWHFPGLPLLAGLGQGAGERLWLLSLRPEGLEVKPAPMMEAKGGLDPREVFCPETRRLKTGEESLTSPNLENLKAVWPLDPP
# Method in brief: as §1
# [15] = molecular target: T10, ETS2 (Homo sapiens, UniProt P15036 1-469)
# T10 sequence: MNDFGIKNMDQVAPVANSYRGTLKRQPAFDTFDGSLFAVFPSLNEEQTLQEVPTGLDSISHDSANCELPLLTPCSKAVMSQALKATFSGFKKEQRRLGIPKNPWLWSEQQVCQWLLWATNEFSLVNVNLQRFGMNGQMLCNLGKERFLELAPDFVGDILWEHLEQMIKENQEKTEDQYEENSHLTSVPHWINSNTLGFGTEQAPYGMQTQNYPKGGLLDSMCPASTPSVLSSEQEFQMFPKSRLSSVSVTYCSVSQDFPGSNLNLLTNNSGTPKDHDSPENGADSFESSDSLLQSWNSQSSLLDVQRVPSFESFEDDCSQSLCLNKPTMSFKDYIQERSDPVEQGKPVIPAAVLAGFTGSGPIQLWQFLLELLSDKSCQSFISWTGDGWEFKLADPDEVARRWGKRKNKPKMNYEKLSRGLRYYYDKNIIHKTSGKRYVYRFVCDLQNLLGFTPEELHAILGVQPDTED
# Method in brief: as §1
# [16] = molecular target: T11, SPDEF (Homo sapiens, UniProt O95238 1-335)
# T11 sequence: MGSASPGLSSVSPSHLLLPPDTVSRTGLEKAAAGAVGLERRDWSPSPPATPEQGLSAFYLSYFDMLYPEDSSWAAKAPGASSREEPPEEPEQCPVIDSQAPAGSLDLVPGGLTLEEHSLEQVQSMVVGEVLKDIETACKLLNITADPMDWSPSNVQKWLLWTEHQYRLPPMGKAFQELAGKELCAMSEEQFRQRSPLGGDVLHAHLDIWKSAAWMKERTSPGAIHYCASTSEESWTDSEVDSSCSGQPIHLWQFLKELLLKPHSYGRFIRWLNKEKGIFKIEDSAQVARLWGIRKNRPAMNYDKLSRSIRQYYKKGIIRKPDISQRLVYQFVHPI
# Method in brief: as §1
# [17] = molecular target: T12, ETV7 (Homo sapiens, UniProt Q9Y603 1-341)
# T12 sequence: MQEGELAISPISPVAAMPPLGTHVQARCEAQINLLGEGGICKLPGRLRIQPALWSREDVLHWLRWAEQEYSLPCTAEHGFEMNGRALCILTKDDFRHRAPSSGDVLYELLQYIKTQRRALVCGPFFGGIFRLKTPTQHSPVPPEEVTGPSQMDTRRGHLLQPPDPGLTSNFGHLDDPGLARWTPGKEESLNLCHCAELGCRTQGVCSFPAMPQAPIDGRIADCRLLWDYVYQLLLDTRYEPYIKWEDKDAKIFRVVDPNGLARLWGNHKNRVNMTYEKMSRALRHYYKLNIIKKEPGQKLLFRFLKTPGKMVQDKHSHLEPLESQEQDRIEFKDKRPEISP
# Method in brief: as §1
# [18] = molecular target: T13, ETV3 (Homo sapiens, UniProt P41162-2 1-143)
# T13 sequence: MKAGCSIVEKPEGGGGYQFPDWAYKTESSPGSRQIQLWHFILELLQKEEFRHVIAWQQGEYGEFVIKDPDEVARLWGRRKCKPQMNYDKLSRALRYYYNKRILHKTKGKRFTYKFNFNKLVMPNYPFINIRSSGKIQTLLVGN
# Method in brief: as §1
# [19] = molecular target: ETV6 (Homo sapiens, UniProt P41212 1-452)
# Method in brief: as §1
# Sequence of ELF1 (P32519 whole entry): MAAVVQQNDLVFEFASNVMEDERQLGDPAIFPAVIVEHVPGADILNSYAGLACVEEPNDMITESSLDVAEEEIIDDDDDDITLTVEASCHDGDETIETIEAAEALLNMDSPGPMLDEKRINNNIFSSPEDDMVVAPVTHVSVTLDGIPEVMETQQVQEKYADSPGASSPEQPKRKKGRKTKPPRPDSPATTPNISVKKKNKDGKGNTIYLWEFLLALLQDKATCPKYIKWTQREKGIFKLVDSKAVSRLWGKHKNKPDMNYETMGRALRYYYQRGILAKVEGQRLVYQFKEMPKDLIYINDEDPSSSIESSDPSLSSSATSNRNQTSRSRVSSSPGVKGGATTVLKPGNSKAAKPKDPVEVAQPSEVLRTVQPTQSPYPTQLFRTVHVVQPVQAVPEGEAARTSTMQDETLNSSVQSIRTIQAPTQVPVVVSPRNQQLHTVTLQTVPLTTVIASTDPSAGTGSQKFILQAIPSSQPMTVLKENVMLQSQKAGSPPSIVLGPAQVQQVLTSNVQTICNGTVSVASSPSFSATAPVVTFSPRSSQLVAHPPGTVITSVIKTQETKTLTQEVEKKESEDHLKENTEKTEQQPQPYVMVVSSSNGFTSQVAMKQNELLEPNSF
# Sequence of ETV5 (P41161 whole entry): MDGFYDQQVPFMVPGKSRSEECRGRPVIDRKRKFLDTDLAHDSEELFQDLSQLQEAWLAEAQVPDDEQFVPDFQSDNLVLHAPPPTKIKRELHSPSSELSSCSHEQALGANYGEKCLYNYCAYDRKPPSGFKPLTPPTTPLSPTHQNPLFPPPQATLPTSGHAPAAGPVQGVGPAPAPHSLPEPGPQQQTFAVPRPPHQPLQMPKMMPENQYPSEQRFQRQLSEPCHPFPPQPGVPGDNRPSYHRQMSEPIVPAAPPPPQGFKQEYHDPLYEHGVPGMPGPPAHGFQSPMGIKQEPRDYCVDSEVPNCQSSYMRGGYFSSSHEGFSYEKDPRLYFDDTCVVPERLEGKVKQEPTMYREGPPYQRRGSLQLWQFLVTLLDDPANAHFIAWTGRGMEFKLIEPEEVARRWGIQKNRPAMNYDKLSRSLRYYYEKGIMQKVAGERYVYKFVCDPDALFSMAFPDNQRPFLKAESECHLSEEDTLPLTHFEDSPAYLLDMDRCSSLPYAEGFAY
# Sequence of ELF4 (Q99607 whole entry): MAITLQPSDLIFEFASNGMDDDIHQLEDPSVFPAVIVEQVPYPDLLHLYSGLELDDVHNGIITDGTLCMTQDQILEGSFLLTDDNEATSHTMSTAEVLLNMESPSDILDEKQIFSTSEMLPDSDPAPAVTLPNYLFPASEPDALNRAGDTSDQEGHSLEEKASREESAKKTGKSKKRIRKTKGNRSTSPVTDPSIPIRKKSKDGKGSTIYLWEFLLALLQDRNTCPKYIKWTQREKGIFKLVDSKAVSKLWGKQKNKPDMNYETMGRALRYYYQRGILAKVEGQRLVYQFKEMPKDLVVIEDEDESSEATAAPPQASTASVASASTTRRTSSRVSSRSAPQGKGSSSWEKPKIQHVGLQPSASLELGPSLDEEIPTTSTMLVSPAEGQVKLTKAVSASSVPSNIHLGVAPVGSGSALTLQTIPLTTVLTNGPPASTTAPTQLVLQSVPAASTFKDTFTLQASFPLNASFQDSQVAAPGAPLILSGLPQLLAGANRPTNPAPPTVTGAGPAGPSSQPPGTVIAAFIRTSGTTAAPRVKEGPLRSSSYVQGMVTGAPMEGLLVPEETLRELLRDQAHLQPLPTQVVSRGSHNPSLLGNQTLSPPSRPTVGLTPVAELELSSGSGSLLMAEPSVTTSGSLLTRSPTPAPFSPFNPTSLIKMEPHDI
# Sequence of ETV1 (P50549 whole entry): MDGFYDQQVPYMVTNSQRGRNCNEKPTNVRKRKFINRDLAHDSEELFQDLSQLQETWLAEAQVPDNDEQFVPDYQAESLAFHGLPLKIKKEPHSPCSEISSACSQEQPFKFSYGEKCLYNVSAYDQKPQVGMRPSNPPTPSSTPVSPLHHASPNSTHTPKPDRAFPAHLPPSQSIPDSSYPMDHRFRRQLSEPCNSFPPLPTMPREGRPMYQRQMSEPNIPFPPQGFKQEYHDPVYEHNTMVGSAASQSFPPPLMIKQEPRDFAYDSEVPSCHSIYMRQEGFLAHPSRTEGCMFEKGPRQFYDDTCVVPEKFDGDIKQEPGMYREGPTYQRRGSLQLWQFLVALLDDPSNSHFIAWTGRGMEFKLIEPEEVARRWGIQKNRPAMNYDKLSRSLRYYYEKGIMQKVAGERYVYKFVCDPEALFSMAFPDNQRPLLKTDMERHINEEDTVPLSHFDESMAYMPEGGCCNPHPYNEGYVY
# Sequence of SPIB (Q01892 whole entry): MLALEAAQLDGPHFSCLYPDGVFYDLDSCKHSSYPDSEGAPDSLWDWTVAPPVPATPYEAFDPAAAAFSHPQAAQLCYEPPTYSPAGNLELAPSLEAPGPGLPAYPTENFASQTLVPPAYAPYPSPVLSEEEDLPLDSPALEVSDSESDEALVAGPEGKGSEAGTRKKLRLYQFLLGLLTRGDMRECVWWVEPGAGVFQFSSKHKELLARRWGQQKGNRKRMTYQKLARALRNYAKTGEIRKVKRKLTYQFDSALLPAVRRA
# Sequence of ETV6 (P41212 whole entry): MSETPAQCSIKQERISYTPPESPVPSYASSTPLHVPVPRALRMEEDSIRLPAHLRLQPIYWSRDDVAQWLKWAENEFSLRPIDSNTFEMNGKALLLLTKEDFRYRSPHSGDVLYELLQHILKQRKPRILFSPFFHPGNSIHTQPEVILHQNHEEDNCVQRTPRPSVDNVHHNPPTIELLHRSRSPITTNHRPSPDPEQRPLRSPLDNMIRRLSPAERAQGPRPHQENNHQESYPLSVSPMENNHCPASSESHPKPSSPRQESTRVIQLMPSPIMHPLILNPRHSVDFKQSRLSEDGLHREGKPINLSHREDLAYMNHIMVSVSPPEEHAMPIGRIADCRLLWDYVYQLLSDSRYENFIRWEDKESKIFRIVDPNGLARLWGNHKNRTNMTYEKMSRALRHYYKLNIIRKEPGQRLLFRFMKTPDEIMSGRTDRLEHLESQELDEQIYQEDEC
sequence,measurement,setting,value
TGCCCA,binding signal,[1],"1.23 fold enrichment (6-mer frequency, TF over GST control)"
same,binding signal,[2],"1.19 fold enrichment (6-mer frequency, TF over GST control)"
same,binding signal,[3],"1.14 fold enrichment (6-mer frequency, TF over GST control)"
same,binding signal,[4],"1.16 fold enrichment (6-mer frequency, TF over GST control)"
same,binding signal,[5],"1.08 fold enrichment (6-mer frequency, TF over GST control)"
same,binding signal,[6],"1.12 fold enrichment (6-mer frequency, TF over GST control)"
same,binding signal,[7],"1.21 fold enrichment (6-mer frequency, TF over GST control)"
same,binding signal,[8],"1.2 fold enrichment (6-mer frequency, TF over GST control)"
same,binding signal,[9],"1.2 fold enrichment (6-mer frequency, TF over GST control)"
same,binding signal,[10],"1.25 fold enrichment (6-mer frequency, TF over GST control)"
same,binding signal,[11],"1.1 fold enrichment (6-mer frequency, TF over GST control)"
same,binding signal,[12],"1.03 fold enrichment (6-mer frequency, TF over GST control)"
same,binding signal,[13],"1.12 fold enrichment (6-mer frequency, TF over GST control)"
same,binding signal,[14],"1.12 fold enrichment (6-mer frequency, TF over GST control)"
same,binding signal,[15],"1.12 fold enrichment (6-mer frequency, TF over GST control)"
same,binding signal,[16],"1.12 fold enrichment (6-mer frequency, TF over GST control)"
same,binding signal,[17],"1.23 fold enrichment (6-mer frequency, TF over GST control)"
same,binding signal,[18],"1.15 fold enrichment (6-mer frequency, TF over GST control)"
same,binding signal,[19],"1.14 fold enrichment (6-mer frequency, TF over GST control)"
